Data reported in PubChem BioAssay (Tox21).
Activity calls are given as the source filed them. The call rests on the fitted dose curve; in most records, active means well fitted curve in the direction sought with a large enough effect in the repeat runs; inconclusive means weak or mixed curves; inactive means flat fitted curve, though single readings scatter.

Assay: qHTS assay to test for compound auto fluorescence at 590 nm (red) in HEK293 cells (AID 720679)
Conditions: red autofluorescence 540/590 nm; series mostly up to 91.3 µM
Excerpt: National Center for Advancing Translational Sciences [NCATS]
NIH Chemical Genomics Center [NCGC]
U.S. Environmental Protection Agency [EPA]
National Institutes of Environmental Health Sciences [NIEHS]
National Toxicology Program [NTP]
U.S. Food and Drug Administration [FDA]
Compound auto fluorescence often interferes with screening of the compound library against various biological targets and signaling pathways. Some of these compounds may have fluorophoric properties. Such properties may interfere with the assay outputs resulting in false positives and/or negatives. To decrease such complications and ensure the compound activities are relevant in terms of biological response, the Tox21 10K compound library was screened for auto fluorescence.
From the fluorophores used as reporter signals in our screening assays, the auto fluorescence equivalencies of compounds against three fluorophores have been evaluated: Triamterene, Fluorescein and Rose Bengal sodium for blue, green and red fluorescence, respectively. The fluorescence intensities were measured using Excitation/Emission wavelengths at 405/460nm, 485/535nm and 540/590nm for blue, green and red labels, respectively. This assay includes the red fluorescence data.
Tox21 Assay Protocol Summary:
2,000 HEK293 cells in 5 uL of culture medium containing 10% dialyzed FBS per well were dispensed into black wall/clear bottom 1536-well plates using a Multidrop Combi Dispenser (Thermo Scientific). The assay plates were incubated for 4-5 hr at 37C to allow cell attachment to the well bottom, followed by the transfer of 23 nL compound or DMSO vehicle by a pintool work station (Kalypsys, San Diego, CA). After the assay plates were incubated overnight at 37C and 5% CO2, fluorescence intensities in the assay plates were measured by an Envision (PerkinElmer, Shelton, CT) plate reader using three labels for measuring blue, green and red fluorescence at […] 460, 535 and 590nm respectively.

| SMILES | outcome |
| --- | --- |
| Nc1ccccc1[N+](=O)[O-] | inactive |
| CCCC(C)=O | inactive |
| O=C(O)CCCCCCCCCCC(=O)O | inactive |
| CCCCOC(=O)COc1ccc(Cl)cc1Cl | inactive |
| O=C(O)c1ccc(C(=O)O)cc1 | inactive |
| CCCCCC1=CCCC1=O | inactive |
| O=C(O)c1cc(=O)c2c(OCC(O)COc3cccc4oc(C(=O)O)cc(=O)c34)cccc2o1 | inactive |
| COc1cc(Cc2cnc(N)nc2N)cc(OC)c1OC | inactive |
| CN(C)CCC(c1ccc(Cl)cc1)c1ccccn1 (stereo not given) | inactive |
| OC[C@H]1O[C@@](CO)(O[C@H]2O[C@H](CO)[C@@H](O)[C@H](O)[C@H]2O)[C@@H](O)[C@@H]1O | inactive |
| Cc1ccc2oc(=O)ccc2c1 | inactive |
| C[C@H]1C[C@@H]2[C@H]([C@@H](O)C[C@@]3(C)[C@H]2CC[C@]3(O)C(=O)CO)[C@@]2(C)C=CC(=O)C=C12 | inactive |
| CN(C)CCC(c1ccccc1)c1ccccn1 (stereo not given) | inactive |
| N[C@@H](Cc1cc(I)c(Oc2cc(I)c(O)c(I)c2)c(I)c1)C(=O)O | inactive |
| ON=C1CCCCC1 | inactive |
| C=CCOC(=O)c1ccccc1C(=O)OCC=C | inactive |
| CCCCCCCC(=O)OC | inactive |
| C=CCNC(N)=S | inactive |
| CCCCN(CCCC)CCCC | inactive |
| CCCCCCCCC/C=C/CC1CC(=O)OC1=O (stereo not given) | inactive |

| SMILES | outcome |
| --- | --- |
| NNc1nncc2ccccc12 | inactive |
| CCCCCCCCCCCCc1ccccc1 | inactive |
| O=C(O)CCCC[C@@H]1SC[C@@H]2NC(=O)N[C@@H]21 | inactive |
| CCCCCCOCCO | inactive |
| CCC(O)OCCCOC (stereo not given) | inactive |
| CCCCCC/C(C=O)=C\c1ccccc1 | inactive |
| Cc1occc(=O)c1O | inactive |
| CSCCC=O | inactive |
| CC[C@H](C)C(=O)O[C@H]1C[C@@H](C)C=C2C=C[C@H](C)[C@H](CC[C@@H]3C[C@@H](O)CC(=O)O3)[C@H]21 | inactive |
| O=c1[nH]nnc2ccccc12 | inactive |
| CCN(CC)c1ccc(C(=O)c2ccccc2C(=O)O)c(O)c1 | inactive |
| Cc1ccc(N(C)C)cc1 | inactive |
| CC1=CC(=O)NS(=O)(=O)O1 | inactive |
| CCCCC(CC)COC(=O)C(C#N)=C(c1ccccc1)c1ccccc1 (stereo not given) | inactive |
| CC(=O)CC(=O)Nc1ccccc1C | inactive |
| O=C(Oc1ccccc1)c1ccccc1 | inactive |
| O=[N+]([O-])c1ccc(/C=C/c2ccc([N+](=O)[O-])cc2S(=O)(=O)O)c(S(=O)(=O)O)c1 | inactive |
| CC(C)(C)[C@@H](O)[C@@H](Cc1ccc(Cl)cc1)n1cncn1 | inactive |
| O=C(CC(C(=O)OC1CCCCC1)S(=O)(=O)O)OC1CCCCC1 (stereo not given) | inactive |
| CN(C)CCOCCN(C)C | inactive |
